This is a sample that favours compounds with a hit; in the whole collection about 1.4% have one here.
MBD2 inh: inhibitors of MBD2 binding to methylated DNA, primary screen, biochemical, TR-FRET, DNA-binding domain, human. 0.31% of 370,000 active. inhibition, % at 4.4 µM. AID 686964, 2013. MBD2 binding to methylated oligonucleotide; in the data active = inhibition above about 13%
UHRF1 binding: UHRF1 methylated DNA binding inhibitors, primary screen, counter-screen for MBD2 inhibitor project, biochemical, TR-FRET, human UHRF1, single concentration; AID 687016, 2013; UHRF1 binding to methylated oligo; 0.75% of 370,000 active; inhibition, % at 4.4 µM; E3 ubiquitin-protein ligase UHRF1 (Homo sapiens), Q96T88; in the data active = inhibition above about 21%;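 note: UHRF1 SRA domain binding a hemimethylated CpG hairpin DNA probe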
Target sequence (Q96T88 whole entry, looked up, the tested form may be a part): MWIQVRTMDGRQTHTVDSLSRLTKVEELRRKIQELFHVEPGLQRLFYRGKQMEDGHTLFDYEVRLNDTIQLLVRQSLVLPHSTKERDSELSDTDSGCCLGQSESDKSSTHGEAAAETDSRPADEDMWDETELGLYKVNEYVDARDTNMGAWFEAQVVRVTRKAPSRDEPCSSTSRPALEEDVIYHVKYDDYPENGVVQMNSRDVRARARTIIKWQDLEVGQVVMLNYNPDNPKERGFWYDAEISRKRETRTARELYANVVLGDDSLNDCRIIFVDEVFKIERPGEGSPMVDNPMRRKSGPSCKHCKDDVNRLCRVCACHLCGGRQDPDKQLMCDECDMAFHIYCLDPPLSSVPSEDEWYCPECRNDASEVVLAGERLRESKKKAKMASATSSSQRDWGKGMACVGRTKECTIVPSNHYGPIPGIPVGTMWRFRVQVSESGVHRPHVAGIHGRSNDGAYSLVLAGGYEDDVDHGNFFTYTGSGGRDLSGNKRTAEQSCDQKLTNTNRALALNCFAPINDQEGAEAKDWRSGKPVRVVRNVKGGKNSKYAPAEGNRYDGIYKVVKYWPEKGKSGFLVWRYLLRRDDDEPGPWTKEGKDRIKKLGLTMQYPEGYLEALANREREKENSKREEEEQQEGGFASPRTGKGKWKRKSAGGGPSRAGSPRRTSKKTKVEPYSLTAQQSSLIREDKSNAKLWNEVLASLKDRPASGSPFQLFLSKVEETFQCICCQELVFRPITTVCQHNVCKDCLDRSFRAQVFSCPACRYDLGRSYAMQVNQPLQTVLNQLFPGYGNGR
CASP6 VEID inh: human caspase-6 inhibitors, primary screen, biochemical, VEID-R110 fluorescence, single point, set 2 | 0.53% of 350,000 active | AID 686996, 2013 | P55212 | inhibition, % at 12.5 µM | purified caspase-6, Z-VEID-R110 cleavage fluorescence;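 active = mean inhibition across replicates at least about 35%, with every replicate also reaching that limit, limit read from the data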
LEDGF integ inh: blockers of LEDGF/p75-dependent integrase strand transfer – biochemical, TR-FRET, high throughput, primary screen; HIV-1 integrase (with human LEDGF/p75); TR-FRET IN-LEDGF/p75 DNA integration, Eu/Cy5; inhibition, % at 3.7 µM; 0.64% of 370,000 active; AID 743269, 2014;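 active = inhibition above the screen-wide mean plus 3 SD, cut at about 13% in these data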;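 note: signal is the Cy5 over europium emission ratio at 671 and 618 nm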
Numbers stand for hits; n = inactive; x = no result given; ! = repeats disagree.

SMILES	MBD2 inh	UHRF1 binding	CASP6 VEID inh	LEDGF integ inh
Fc1ccc(CCNCc2ccc(Br)cc2)cc1	n	35	n	n
O=C(O)c1ccc(-n2c(O)c(/C=C3\C=Nc4ccccc43)c(=O)[nH]c2=O)cc1	n	n	n	n
O=C(O)c1cccc2c1NC(C(=O)O)C1CC(Sc3ccccc3[N+](=O)[O-])C(Cl)C21 (centres undefined)	21	62	x	52
COC(=O)[C@H]1[C@H](CO)[C@H]2Cn3c(ccc(-c4ccccc4)c3=O)[C@@H]1N2CC1CCOCC1	x	x	n	x
COc1ccc(/C=C2/C(=O)N(Cc3ccco3)C(=O)N(C(C)C)C2=O)cc1	n	32	78	33
CN1C(=O)NC(=O)C(N=Nc2ccc(Cl)cc2)C1=O (centres undefined)	n	n	47	n
COc1ccc(CN2C(=O)NC(=O)/C(=C/c3ccc([N+](=O)[O-])s3)C2=O)cc1	n	n	44	n
O=C1NC(=O)N(c2cccc(Cl)c2)C(=O)/C1=C\c1ccc(Sc2nc3ccccc3[nH]2)o1	n	n	70	20
O=C(NC(=S)N1C[C@H]2C[C@H](C1)c1cccc(=O)n1C2)c1ccc(Cl)cc1Cl	n	91	n	n
COc1ccc(CN2Cc3cc(-c4ccccc4)ccc3-n3nncc3C2)cc1	n	n	n	n
COc1ccc(C#Cc2ccc([C@@H]3[C@H]4CN(C(=O)Cc5ccncc5)CCCCN4[C@H]3CO)cc2)cc1	x	x	n	x
COC(=O)[C@@H]1[C@@H](CO)[C@@H]2Cn3c(ccc(C4=CCCCC4)c3=O)[C@H]1N2Cc1ccccc1OC	x	x	n	x
O=C1NC(=O)N(Cc2ccc(F)cc2)C(=O)/C1=C\c1ccc([N+](=O)[O-])s1	n	n	n	n
COc1ccc(C#Cc2ccc([C@@H]3[C@@H](CO)N4CCCCN(C(=O)Cc5ccccc5)C[C@@H]34)cc2)cc1	x	x	n	x
Nc1cccc(SC2CC(=O)N(c3ccc(Cl)cc3C(=O)c3ccccc3)C2=O)c1 (centres undefined)	n	28	n	n
COC(=O)[C@@]1(C#N)[C@@H]2C=CC(C(C)=O)=CN2[C@@H](C(N)=O)[C@@H]1c1ccc(F)cc1	n	25	n	n
C/C=C/c1ccc([C@@H]2[C@@H](CO)N3CCCCN(C(=O)Cc4ccncc4)C[C@H]23)cc1	x	x	n	x
COc1cc2c(cc1O)C[C@H]1NCCc3cc4c(c-2c31)OCO4	23	30	n	n
COc1cccc(N2C(=O)NC(=O)/C(=C/c3ccc([N+](=O)[O-])s3)C2=O)c1	n	n	47	n
CCCNC(=O)c1c(N)n(CC2CCCO2)c2nc3ccccc3nc12 (centres undefined)	n	n	x	n
COc1ccc(C(O)(c2cncnc2)C2CC2)cc1 (centres undefined)	x	x	n	x
COC(=O)[C@H]1[C@H](CO)[C@H]2Cn3c(cccc3=O)[C@@H]1N2C(=O)C1CCCC1	x	x	n	x
CCOC(=O)[C@]1(C#N)[C@@H]2C=CC(C(N)=O)=CN2[C@@H](C(N)=O)[C@@H]1c1ccc(F)cc1	n	n	n	n
CC(C)CC1C(C#N)=C(N)Oc2c1c(=O)oc1ccccc21 (centres undefined)	n	76	n	n
COC(=O)[C@@H]1[C@@H](CO)[C@@H]2Cn3c(ccc(-c4ccncc4)c3=O)[C@H]1N2S(=O)(=O)c1ccccc1F	x	x	n	x
SMILES	MBD2 inh	UHRF1 binding	CASP6 VEID inh	LEDGF integ inh
Cc1cc(/C=C2\C(=O)NC(=O)N(c3ccc(Cl)cc3)C2=O)c(C)n1-c1cccc(C(=O)O)c1	n	n	n	n
O=C1NC(=O)N(c2ccccc2)C(=O)/C1=C/c1coc2ccc(O)cc2c1=O	n	27	n	n
O=C1NCN(c2ccccc2)C12CCN(C(c1cc3ccccc3o1)c1nnnn1C1CCCCC1)CC2 (centres undefined)	n	23	n	n
CCCCn1nnnc1C(CCSC)N1CCC(n2c(=O)[nH]c3ccccc32)CC1 (centres undefined)	n	n	50	n
N#Cc1cccc(-c2ccc([C@H]3[C@H](CO)N4CCCCN(C(=O)Cc5cccnc5)C[C@@H]34)cc2)c1	x	x	n	x
CN(C)[C@@H]1C(=O)C(C(N)=O)=C(O)[C@@]2(O)C(=O)C3=C(O)c4c(O)cccc4[C@@](C)(O)[C@H]3[C@H](O)[C@@H]12	35	67	69	61
Cn1c(=O)[nH]c2nncnc2c1=O	n	n	43	n
C=CCN1C(=O)NC(=O)/C(=C\c2ccc(-c3ccccc3[N+](=O)[O-])o2)C1=O	n	56	n	n
O=C(O)[C@@H]1[C@@H](CO)[C@@H]2Cn3c(ccc(-c4cccnc4)c3=O)[C@H]1N2S(=O)(=O)c1ccccc1F	x	x	n	x
C[C@@H]1CN([C@H](C)CO)C(=O)c2c(c3ccccc3n2C)-c2ccccc2CO[C@@H]1CN(C)C(=O)Oc1ccccc1	x	x	n	x
CC=Cc1ccc2n(c1=O)C[C@@H]1[C@@H](CO)[C@H](C(=O)O)[C@H]2N1S(=O)(=O)c1ccccc1F (mixture of isomers)	x	x	n	x
CN1CCC2(CC1)C(C#N)=C(N)NC(S)=C2C#N	n	n	47!	n
C[CH2][Hg][S]c1ccccc1C(=O)O	n	n	49	n
Cn1c(O)c(/C=C2\C=c3ccccc3=NC2=O)c(=O)n(C)c1=O	n	75	n	n
O=C(O)[C@@H]1[C@@H](CO)[C@@H]2Cn3c(ccc(-c4ccccc4)c3=O)[C@H]1N2CC1CCCCC1	x	x	n	x
Fc1ccc(CNCCc2ccccc2F)cc1	n	n	n	n
O=C1NC(=O)N(c2ccccc2F)C(=O)/C1=C/c1ccc(Sc2nc3ccccc3[nH]2)o1	n	n	60	22
COC(=O)c1nc(-c2ccc3c(n2)C(=O)C(N)=C(OC)C3=O)c(N)c(-c2ccc(OC)c(OC)c2O)c1C	n	n	54	n
O=C1NC(=O)N(Cc2ccco2)C(=O)/C1=C\c1cccn1CCOc1ccc(Cl)cc1	n	55	68	61
O=c1[nH]c(=O)n(-c2cccc(F)c2)c(O)c1/C=C1\C=Nc2ccccc21	n	22	x	n
O=C1C(Cl)=CC(=Nc2ccc(O)cc2)C=C1Cl	n	n	40	n
N#CC1=C(N)Oc2c(c(=O)oc3ccccc23)C1c1ccc(OC(=O)N2CCOCC2)cc1 (centres undefined)	n	38	n	n
N#Cc1ccc(-c2ccc([C@H]3[C@H](CO)N4CCCCN(C(=O)Cc5ccccc5)C[C@@H]34)cc2)cc1	x	x	n	x
Cc1cc(C)cc(N2C(=O)NC(=O)/C(=C\c3cccn3-c3ccccc3)C2=O)c1	n	n	x	n
COc1ccc(C#Cc2ccc([C@H]3[C@@H](CO)N4CCCCN(C(=O)Cc5ccncc5)C[C@@H]34)cc2)cc1	x	x	n	x
O=C1NC(=O)N(c2ccc3c(c2)OCO3)C(=O)/C1=C\c1ccc(-c2ccccc2C(=O)O)o1	n	n	43	n
COc1ccc(C#Cc2ccc([C@H]3[C@@H](CO)N4CCCCN(C(=O)Cc5cccnc5)C[C@@H]34)cc2)cc1	x	x	n	x
